# In the OligoGym collection:
# Molecular target: C20orf54
# Assay: pooled miR-30 sensor sort-seq; sequence = guide strand
# Settings: shRNA
# Also: reference of the scale not given here.
row,Sequence,sensor-assay potency score (higher = more potent)
1,TTACTCTCCAACTAGTGGGCTT,-0.23
2,TTCCCTTCTAACACCCTTGGGC,0.125
3,TCAGTGACATTGACGCAGGTAG,-0.422
4,TTCTCCTCTAGATACCCCTGGC,-0.528
5,ATCTCAGTGACATTGACGCAGG,-1.25
6,TTGACGTAACTGAGGCAGCCGC,-1.38
7,TTATCTGCTTGTCTTGTAGAAG,-1.04
8,TATCTCAGTGACATTGACGCAG,0.229

# Molecular target: C21orf70
# Assay: as above
# Settings: shRNA
row,Sequence,sensor-assay potency score (higher = more potent)
1,TCCAGCTTCTGCACCAAGGCGC,-0.982
2,TTCGATTTTCTGCAACCATTGC,-1.09
3,TTGCTCACGCCTCAGCTTCATT,-1.27
4,TTGAGCCCCACAACCGACCAGA,-0.652
5,TTTATTGAGCCCCACAACCGAC,-1.2
6,TTCTTGGGCAAAACGGTCTTGG,-0.889
7,TTTTATGGCTTCGATTTTCTGC,-0.59
8,TTCTGCACCAAGGCGCTGGGGT,-0.84
9,TTGGTGTTGATGAACGCCCAGT,-0.833
10,TTTTCTGCAACCATTGCTCACG,-0.501
11,ATTTTCTGCAACCATTGCTCAC,-1.16
12,TCTTCCAGCTGCATCTGCCGGG,-0.496

# Molecular target: C2orf55
# Assay: as above
# Settings: shRNA
row,Sequence,sensor-assay potency score (higher = more potent)
1,TTTTTGGAAACAGTCTATGAAT,-1.5
2,TTATCCTCTTTGTTTTGCCTGG,-0.575
3,TTGTTTGCCACAATACACTGGC,0.782
4,TTTCTGGCAAGTTCCATCCAGG,-0.596
5,TTGATGATAAAATCAATCTTTA,-0.855
6,TTTGCCACAATACACTGGCAGT,-1.43
7,TTTCTTTCTGGCAAGTTCCATC,-0.776
8,ATTATTTTTGGAAACAGTCTAT,-0.496
9,TTTGTTTGCCACAATACACTGG,-0.196
10,TTGAATTTAGATTTTTTCTTTC,-0.493
11,TTAGATTTTTTCTTTCCTGTGC,0.654
12,TTATTTTTGGAAACAGTCTATG,-0.924

# Molecular target: C2orf57
# Assay: as above
# Settings: shRNA
row,Sequence,sensor-assay potency score (higher = more potent)
1,TAGACCTGCTGTCATCCACGTT,-1.17
2,AACAACTGCACTCTTGTCTTTG,-0.961
3,TGTCCTTGCGTCTTGAACCTGC,0.175
4,TTGTCCTTGCGTCTTGAACCTG,-1.12
5,TTCTCCTCAGCAGACTTGGTGG,-0.95
6,TTCTGGAACAACTGCACTCTTG,-1.11
7,TGACATCTTGTCTTTACCCAGG,-0.635
8,ATTTGTGACATCTTGTCTTTAC,-1.19
